This passage reports mean cell size and cell count results from the supplement of paper PMC4709259.

Assay [1] concerns Jurkat. Briefly: mean cell size (FSC-A) relative to DMSO control (fraction of control); higher = larger cells. As to conditions: 48 h. A digest of the protocol: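 Jurkat cells at 600 cells/µl were incubated for 1 h and then treated for 48h with the Enzo Screen-Well FDA Approved Drug Library v2.0 at 25µM, with DMSO at 0.9% (v/v) final. Compounds that reduced counts below 20% of controls were retested in 10-fold dilutions down to 25nM. Cell count and mean cell size, taken as forward scatter area, were measured by flow cytometry relative to solvent-only controls. Each plate carried 6-12 controls, and values are means of 3 biological replicates.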

Assay [2] relates to Jurkat. Put plainly: cell count relative to DMSO control (fraction of control); higher = more cells (less growth inhibition). The note with it: 48 h.

Where a name gives a salt, the structure may show the parent alone. ± gives the standard deviation.

The molecule `CC(=O)O[C@@]12CO[C@@H]1C[C@H](O)[C@@]1(C)C(=O)[C@H](O)C3=C(C)[C@@H](OC(=O)[C@H](O)[C@@H](NC(=O)OC(C)(C)C)c4ccccc4)C[C@@](O)([C@@H](OC(=O)c4ccccc4)[C@H]21)C3(C)C` [Docetaxel (Taxotere)] (concentration: 25 nM) returned a mean cell size in the assay with Jurkat [1] of 1.14 ± 0.035. Besides, in the assay with Jurkat [2], the cell count amounted to 0.518 ± 0.052.

Take `Cc1cccc(Nc2ccccc2C(=O)O)c1C` [Mefenamic Acid] (concentration: 25 µM): the mean cell size in the assay with Jurkat [1] was determined as 0.938 ± 0.025. In the assay on Jurkat [2], this molecule displayed a cell count of 0.655 ± 0.14.

In the assay on Jurkat [1], `COc1c(N2C[C@@H]3CCCN[C@@H]3C2)c(F)cc2c(=O)c(C(=O)O)cn(C3CC3)c12` [Moxifloxacin·HCl] (concentration: 25 µM) displayed a mean cell size of 0.919 ± 0.01. The same molecule came in with a cell count in the assay with Jurkat [2] of 0.632 ± 0.14.

Take `CC[C@H](C)C(=O)O[C@H]1C[C@H](O)C=C2C=C[C@H](C)[C@H](CC[C@@H](O)C[C@@H](O)CC(=O)O)[C@H]21` [Pravastatin·Na] (concentration: 25 µM): in the assay with Jurkat [1], the mean cell size came out at 1.07 ± 0.028. This molecule also gave a cell count in the assay with Jurkat [2] of 0.771 ± 0.15.

`CCc1c2c(nc3ccc(OC(=O)N4CCC(N5CCCCC5)CC4)cc13)-c1cc3c(c(=O)n1C2)COC(=O)[C@]3(O)CC` [Irinotecan·HCl] (concentration: 250 nM) gave a mean cell size in the assay on Jurkat [1] of 1.05 ± 0.038. Also, the cell count in the assay with Jurkat [2] amounted to 0.414 ± 0.034.

`CCC(=O)OCC(=O)[C@@]1(OC(=O)CC)[C@@H](C)C[C@H]2[C@@H]3CCC4=CC(=O)C=C[C@]4(C)[C@@]3(Cl)[C@@H](O)C[C@@]21C` [Beclomethasone Dipropionate] (concentration: 25 µM): the mean cell size in the assay with Jurkat [1] was determined as 0.913 ± 0.049. In the assay with Jurkat [2], this molecule registered a cell count of 0.774 ± 0.07.

`NCCCC(O)(P(=O)(O)O)P(=O)(O)O` [Alendronate·Na Trihydrate] (concentration: 25 µM): in the assay with Jurkat [1], the mean cell size worked out at 0.927 ± 0.043. Moreover, in the assay on Jurkat [2], the cell count is 0.282 ± 0.11.

Turning to `CN(C)CCOC(c1ccccc1)c1ccccc1.Cn1c(=O)c2[nH]c(Cl)nc2n(C)c1=O` [Dimenhydrinate] (concentration: 25 µM), the mean cell size in the assay on Jurkat [1] came out at 1.05 ± 0.051. The same molecule had a cell count in the assay with Jurkat [2] of 0.558 ± 0.15.

As to `COC(=O)C1=C(C)NC(C)=C(C(=O)OC(C)C)C1c1cccc2nonc12` (stereo not drawn) [Isradipine] (concentration: 25 µM), in the assay on Jurkat [1], the mean cell size came to 0.924 ± 0.03. The cell count in the assay with Jurkat [2] came out at 1.13 ± 0.13.

For the molecule `Cn1cnc([N+](=O)[O-])c1Sc1ncnc2[nH]cnc12` [Azathioprine] (concentration: 25 µM), the mean cell size in the assay on Jurkat [1] was 1.02 ± 0.036. In addition, the cell count in the assay with Jurkat [2] was determined as 0.782 ± 0.088.

The molecule `CCCCCOC(=O)Nc1nc(=O)n([C@@H]2O[C@H](C)[C@@H](O)[C@H]2O)cc1F` [Capecitabine] (concentration: 25 µM) displayed a mean cell size with Jurkat [1] of 0.957 ± 0.019. The cell count in the assay on Jurkat [2] was found to be 1.01 ± 0.091.

In the assay on Jurkat [1], `C[C@H]1c2cccc(O)c2C(O)=C2C(=O)[C@]3(O)C(O)=C(C(N)=O)C(=O)[C@@H](N(C)C)[C@@H]3[C@@H](O)[C@@H]21` [Doxycycline Monohydrate] (concentration: 25 µM) showed a mean cell size of 0.861 ± 0.021. Also, the cell count in the assay on Jurkat [2] was 0.266 ± 0.051.

Molecule `CN(C)C(=O)C(CCN1CCC(O)(c2ccc(Cl)cc2)CC1)(c1ccccc1)c1ccccc1` [Loperamide·HCl] (concentration: 25 µM) showed a mean cell size with Jurkat [1] of 0.988 ± 0.033. For the same molecule, the cell count with Jurkat [2] came to 0.572 ± 0.18.

Take `CNCCCN1c2ccccc2CCc2ccccc21` [Desipramine·HCl] (concentration: 25 µM): in the assay with Jurkat [1], the mean cell size amounted to 0.9721 ± 0.0012. The same molecule gave a cell count in the assay with Jurkat [2] of 0.721 ± 0.066.

In the assay with Jurkat [1], `CCCN1CCCC[C@H]1C(=O)Nc1c(C)cccc1C` [Ropivacaine·HCl Monohydrate] (concentration: 25 µM) gave a mean cell size of 0.978 ± 0.014. Besides, the cell count in the assay with Jurkat [2] came to 0.995 ± 0.057.

For the molecule `O=C(O)CCCc1ccccc1` [Sodium Phenylbutyrate] (concentration: 25 µM), in the assay with Jurkat [1], the mean cell size was found to be 0.936 ± 0.024. The same molecule returned a cell count with Jurkat [2] of 1.05 ± 0.12.

On to `C[C@H](N)[C@H](O)c1cccc(O)c1` [Metaraminol Bitartrate] (concentration: 25 µM), for which, in the assay on Jurkat [1], the mean cell size was 1.04 ± 0.058. The cell count in the assay with Jurkat [2] was found to be 0.774 ± 0.12.

For `OC[C@H]1O[C@@H](O[C@@H]2[C@@H](CO)OC(O)(CO)[C@H]2O)[C@H](O)[C@@H](O)[C@H]1O` (mixture of isomers) [Lactulose] (concentration: 25 µM), the mean cell size with Jurkat [1] stood at 0.938 ± 0.046. Further, the cell count in the assay on Jurkat [2] came out at 0.56 ± 0.15.

Consider `CC1COc2c(N3CCN(C)CC3)c(F)cc3c(=O)c(C(=O)O)cn1c23` (stereo not drawn) [Ofloxacin] (concentration: 25 µM), for which the mean cell size with Jurkat [1] stood at 0.928 ± 0.011. The molecule further had a cell count in the assay on Jurkat [2] of 0.989 ± 0.073.

Regarding `OCCN1CCN(CCCN2c3ccccc3Sc3ccc(C(F)(F)F)cc32)CC1` [Fluphenazine·HCl] (concentration: 2.5 µM), in the assay with Jurkat [1], the mean cell size amounted to 1.13 ± 0.017. This molecule yielded a cell count with Jurkat [2] of 0.701 ± 0.079.

In the assay with Jurkat [1], `C[C@@H](O)[C@H]1C(=O)N2C(C(=O)O)=C(SCCNC=N)C[C@H]12` [Imipenem] (concentration: 25 µM) showed a mean cell size of 0.883 ± 0.063. In addition, in the assay with Jurkat [2], the cell count was 0.344 ± 0.13.

Regarding `CNS(=O)(=O)Cc1ccc2[nH]cc(CCN(C)C)c2c1` [Sumatriptan Succinate] (concentration: 25 µM), the mean cell size in the assay with Jurkat [1] is 0.955 ± 0.031. The cell count in the assay with Jurkat [2] is 0.738 ± 0.1.

Take `COc1cc([C@@H]2c3cc4c(cc3[C@@H](O[C@@H]3O[C@@H]5CO[C@@H](c6cccs6)O[C@H]5[C@H](O)[C@H]3O)[C@H]3COC(=O)[C@H]23)OCO4)cc(OC)c1O` [Teniposide] (concentration: 25 nM): in the assay on Jurkat [1], the mean cell size worked out at 1.25 ± 0.033. Besides, in the assay on Jurkat [2], the cell count was 0.478 ± 0.044.

`CCCc1nc(C)c2c(=O)nc(-c3cc(S(=O)(=O)N4CCN(CC)CC4)ccc3OCC)[nH]n12` [Vardenafil] (concentration: 25 µM) came in with a mean cell size in the assay on Jurkat [1] of 0.966 ± 0.021. In the assay on Jurkat [2], this molecule returned a cell count of 0.646 ± 0.099.
